The values below come from ChEMBL document CHEMBL5724796, “Tm Shift (DSF) assay results for EUbOPEN Chemogenomics Library” (2024).

As a reminder, the ΔTm is the shift of the melting midpoint relative to a reference.

What all share (details): Compound concentration 20.0 uM
Test [1] concerns the target Tyrosine-protein kinase ABL1 (Homo sapiens) (UniProt P00519).
In test [2] the target is Bromodomain-containing protein 4 (Homo sapiens) (UniProt O60885).
Test [3] deals with Cyclin-dependent kinase 2 (Homo sapiens) (UniProt P24941).
The target of test [4] is Casein kinase I isoform delta (Homo sapiens) (UniProt P48730).
Sequence of Casein kinase I isoform delta (Homo sapiens) (P48730 whole entry, looked up, canonical isoform): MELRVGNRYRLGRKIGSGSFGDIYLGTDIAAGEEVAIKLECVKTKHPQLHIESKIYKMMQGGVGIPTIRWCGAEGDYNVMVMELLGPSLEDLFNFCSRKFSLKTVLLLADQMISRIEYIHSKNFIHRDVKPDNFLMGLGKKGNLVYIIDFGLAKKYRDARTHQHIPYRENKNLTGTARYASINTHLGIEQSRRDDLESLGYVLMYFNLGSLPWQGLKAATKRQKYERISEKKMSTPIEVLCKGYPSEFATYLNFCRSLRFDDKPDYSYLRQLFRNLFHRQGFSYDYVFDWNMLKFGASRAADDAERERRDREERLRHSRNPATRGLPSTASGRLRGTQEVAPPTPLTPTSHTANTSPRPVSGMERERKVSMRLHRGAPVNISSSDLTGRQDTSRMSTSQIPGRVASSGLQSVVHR
The target in test [5] is Glycogen synthase kinase-3 beta (Homo sapiens) (UniProt P49841).
Sequence of Glycogen synthase kinase-3 beta (Homo sapiens) (P49841 whole entry, looked up): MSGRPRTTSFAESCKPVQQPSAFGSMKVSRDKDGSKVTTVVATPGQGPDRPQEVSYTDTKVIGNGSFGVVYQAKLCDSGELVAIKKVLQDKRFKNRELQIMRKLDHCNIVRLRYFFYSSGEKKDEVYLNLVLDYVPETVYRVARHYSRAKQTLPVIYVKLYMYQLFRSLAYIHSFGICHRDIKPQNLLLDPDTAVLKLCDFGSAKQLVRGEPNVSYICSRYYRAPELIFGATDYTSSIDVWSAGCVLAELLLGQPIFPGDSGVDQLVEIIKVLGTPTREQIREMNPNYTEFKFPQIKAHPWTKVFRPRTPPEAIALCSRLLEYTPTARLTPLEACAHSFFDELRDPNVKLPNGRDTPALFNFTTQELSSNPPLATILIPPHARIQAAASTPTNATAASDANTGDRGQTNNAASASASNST
Test [6] has as its target Mitogen-activated protein kinase 1 (Homo sapiens) (UniProt P28482).
Test [7] addresses T1, Aurora kinase A (Homo sapiens) (UniProt O14965).
T1 sequence (whole entry): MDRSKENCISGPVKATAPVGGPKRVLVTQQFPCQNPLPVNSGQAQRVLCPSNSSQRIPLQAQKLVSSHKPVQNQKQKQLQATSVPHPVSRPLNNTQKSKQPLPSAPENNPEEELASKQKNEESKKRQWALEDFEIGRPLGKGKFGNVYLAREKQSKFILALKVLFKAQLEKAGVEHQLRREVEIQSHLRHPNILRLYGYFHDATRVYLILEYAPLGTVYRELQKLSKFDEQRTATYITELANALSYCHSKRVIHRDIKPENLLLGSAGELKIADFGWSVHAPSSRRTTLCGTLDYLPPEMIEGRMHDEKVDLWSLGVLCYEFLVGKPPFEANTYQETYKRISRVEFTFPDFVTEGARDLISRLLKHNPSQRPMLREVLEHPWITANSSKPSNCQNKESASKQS

Test [8] concerns the target T2, Transcription intermediary factor 1-alpha (Homo sapiens) (UniProt O15164).
T2 sequence (whole entry): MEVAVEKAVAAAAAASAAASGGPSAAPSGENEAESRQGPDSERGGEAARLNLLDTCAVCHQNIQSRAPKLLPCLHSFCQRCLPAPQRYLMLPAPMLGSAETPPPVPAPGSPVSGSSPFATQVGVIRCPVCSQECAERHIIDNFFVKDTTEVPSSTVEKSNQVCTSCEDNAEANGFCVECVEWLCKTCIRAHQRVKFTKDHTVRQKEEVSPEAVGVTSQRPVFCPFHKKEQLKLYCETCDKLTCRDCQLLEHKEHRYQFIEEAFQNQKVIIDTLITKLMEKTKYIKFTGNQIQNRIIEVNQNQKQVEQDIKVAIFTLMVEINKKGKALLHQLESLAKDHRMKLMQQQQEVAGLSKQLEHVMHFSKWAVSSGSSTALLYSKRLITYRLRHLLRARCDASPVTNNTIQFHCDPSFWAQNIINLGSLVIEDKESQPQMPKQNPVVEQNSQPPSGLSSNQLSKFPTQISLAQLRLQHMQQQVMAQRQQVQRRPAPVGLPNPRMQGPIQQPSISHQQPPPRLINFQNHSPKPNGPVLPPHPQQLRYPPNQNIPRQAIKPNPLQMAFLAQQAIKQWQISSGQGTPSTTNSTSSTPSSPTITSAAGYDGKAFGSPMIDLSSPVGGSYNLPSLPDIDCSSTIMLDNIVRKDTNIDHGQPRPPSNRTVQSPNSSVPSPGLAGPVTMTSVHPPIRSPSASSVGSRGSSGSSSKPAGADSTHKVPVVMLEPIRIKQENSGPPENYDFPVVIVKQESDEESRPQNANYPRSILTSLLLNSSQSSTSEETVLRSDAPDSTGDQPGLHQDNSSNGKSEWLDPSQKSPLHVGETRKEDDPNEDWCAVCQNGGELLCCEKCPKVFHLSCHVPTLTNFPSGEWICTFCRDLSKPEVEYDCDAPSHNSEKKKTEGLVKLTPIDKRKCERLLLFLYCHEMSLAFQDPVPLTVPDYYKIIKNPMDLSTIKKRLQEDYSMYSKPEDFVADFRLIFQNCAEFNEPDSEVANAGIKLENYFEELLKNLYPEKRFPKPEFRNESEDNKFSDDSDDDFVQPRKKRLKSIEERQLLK

Sequence of Tyrosine-protein kinase ABL1 (Homo sapiens) (P00519 whole entry): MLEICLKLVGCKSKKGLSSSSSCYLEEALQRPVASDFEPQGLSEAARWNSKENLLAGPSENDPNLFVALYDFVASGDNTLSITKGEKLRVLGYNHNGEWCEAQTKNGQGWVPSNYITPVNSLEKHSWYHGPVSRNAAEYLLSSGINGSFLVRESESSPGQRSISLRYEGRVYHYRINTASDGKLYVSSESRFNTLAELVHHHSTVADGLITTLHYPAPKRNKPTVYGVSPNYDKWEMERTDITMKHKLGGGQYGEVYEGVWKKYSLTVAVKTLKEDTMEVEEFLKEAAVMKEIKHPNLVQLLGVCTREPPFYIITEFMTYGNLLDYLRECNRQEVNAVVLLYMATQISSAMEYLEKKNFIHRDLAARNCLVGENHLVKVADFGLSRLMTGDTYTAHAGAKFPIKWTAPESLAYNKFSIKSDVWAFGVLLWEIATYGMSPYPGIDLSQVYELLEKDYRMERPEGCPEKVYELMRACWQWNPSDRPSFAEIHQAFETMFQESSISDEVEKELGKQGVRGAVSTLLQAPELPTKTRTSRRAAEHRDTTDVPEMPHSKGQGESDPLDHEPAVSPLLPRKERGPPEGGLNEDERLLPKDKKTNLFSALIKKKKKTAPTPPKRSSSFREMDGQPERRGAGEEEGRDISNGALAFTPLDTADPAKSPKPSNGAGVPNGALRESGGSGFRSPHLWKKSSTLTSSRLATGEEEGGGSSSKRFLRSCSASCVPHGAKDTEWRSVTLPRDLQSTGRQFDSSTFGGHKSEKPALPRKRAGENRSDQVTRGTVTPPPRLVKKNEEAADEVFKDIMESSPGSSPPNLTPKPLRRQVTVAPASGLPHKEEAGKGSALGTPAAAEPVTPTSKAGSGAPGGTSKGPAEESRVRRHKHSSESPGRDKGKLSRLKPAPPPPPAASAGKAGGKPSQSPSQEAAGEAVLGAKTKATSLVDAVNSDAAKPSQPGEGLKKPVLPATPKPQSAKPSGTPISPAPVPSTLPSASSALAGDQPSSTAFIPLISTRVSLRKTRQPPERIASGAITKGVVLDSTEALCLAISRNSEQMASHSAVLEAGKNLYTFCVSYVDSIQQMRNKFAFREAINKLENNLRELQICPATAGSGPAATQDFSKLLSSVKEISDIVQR
Sequence of Mitogen-activated protein kinase 1 (Homo sapiens) (P28482 whole entry): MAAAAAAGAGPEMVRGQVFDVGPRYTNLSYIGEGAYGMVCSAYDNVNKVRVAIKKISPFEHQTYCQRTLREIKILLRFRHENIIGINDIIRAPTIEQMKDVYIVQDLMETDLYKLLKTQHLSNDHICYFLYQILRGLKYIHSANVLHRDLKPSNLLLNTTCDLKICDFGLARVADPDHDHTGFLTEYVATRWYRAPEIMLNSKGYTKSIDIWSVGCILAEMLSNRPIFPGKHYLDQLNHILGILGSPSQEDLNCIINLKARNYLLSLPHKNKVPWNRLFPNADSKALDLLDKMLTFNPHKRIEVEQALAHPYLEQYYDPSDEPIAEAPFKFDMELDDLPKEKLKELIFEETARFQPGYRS

Consider `Cc1c(CN2CCC(Nc3ncnc4sc(CC(F)(F)F)cc34)CC2)ccc2[nH]c(C#N)cc12`, for which the ΔTm in test [1] is -0.58 °C; in test [2] it was 0.25 °C; in test [3], -0.04 °C; in test [4], 1.22 °C; in test [5], -1.43 °C; in test [6] it was -1.41 °C. Moreover, the ΔTm in test [7] is -7.15 °C; in test [8], 0.71 °C.
Consider `C[C@@H]1CN(c2ncc(Cl)c(Nc3ccc4c(c3)n(CCC(C)(C)O)c(=O)n4C)n2)C[C@H](C)C1(F)F`, for which the ΔTm is -0.67 °C in test [1]; 0.35 °C in test [2]; 1.82 °C in test [3]; -0.69 °C in test [4]; 4.11 °C in test [5]; -8.12 °C in test [6]. For the same molecule, the ΔTm in test [7] turned out to be 4 °C; in test [8] it was 2.58 °C.
`C[C@@H](Oc1ccc(S(C)(=O)=O)cc1C(=O)N1C[C@@H]2C[C@]2(c2cc(C(F)(F)F)on2)C1)C(F)(F)F`: the shift in melting temperature (ΔTm) was 0.62 °C in test [1]; -3.24 °C in test [2]; 0.09 °C in test [3]; -0.17 °C in test [4]; -0.39 °C in test [5]; 0.07 °C in test [6]. In addition, the values for the shift in melting temperature (ΔTm) in test [7] and in test [8] were -2.51 °C and 0.43 °C, respectively.
In the case of `O=C(NCCc1cc(C(=O)NO)no1)c1ccc(Cl)c(Cl)c1`, the ΔTm in test [1] is 1.11 °C; in test [2] it was -2.11 °C; in test [3], 0.66 °C; in test [4] it was 0.6 °C; in test [5], -1.05 °C; in test [6] it was 0.3 °C. Besides, the ΔTm in test [7] is -0.59 °C; in test [8], -0.96 °C.
Take `COC[C@@H]1CCCN1S(=O)(=O)c1ccc2c(c1)C(=O)C(=O)N2`: the ΔTm is 0.35 °C in test [1]; -1.47 °C in test [2]; -0.41 °C in test [3]; 0.01 °C in test [4]; -0.2 °C in test [5]; -0.37 °C in test [6]. Moreover, the ΔTm was -0.97 °C in test [7] and -0.89 °C in test [8].
With `Fc1ccc(CNc2ncnc3ccc(F)cc23)cc1`, the ΔTm in test [1] is 1.11 °C; in test [2], -2.88 °C; in test [3] it was 0.04 °C; in test [4] it was 0.46 °C; in test [5], 0.18 °C; in test [6], 0.19 °C. For the same molecule, the figures for the ΔTm in test [7] and in test [8] were -1.03 °C and -0.4 °C, respectively.
For the molecule `CNc1nccc(CN([C@H]2CC[C@H](N)CC2)S(=O)(=O)c2ccc(S(=O)(=O)N(Cc3ccc(Cl)cc3)C3CCCC3)cc2)n1`, the ΔTm in test [1] is -0.6 °C; in test [2] it was -2 °C; in test [3], -0.02 °C; in test [4], -0.71 °C; in test [5], -0.62 °C; in test [6], -3.03 °C. The ΔTm was -2.32 °C in test [7] and 0.19 °C in test [8].
On to `CCN(C(=O)c1cc(F)ccc1Oc1cncnc1N1CC2(CCN(C[C@H]3CC[C@H](NS(=O)(=O)CC)CC3)CC2)C1)C(C)C`, for which the thermal shift (ΔTm) is 0.7 °C in test [1]; -2.35 °C in test [2]; 0.16 °C in test [3]; -0.01 °C in test [4]; -0.74 °C in test [5]; 0.48 °C in test [6]. Further, the ΔTm in test [7] is -2.26 °C; in test [8] it was 0.24 °C.
Consider `CCCOc1ccc(NC(=O)CN2CCN(C)CC2)cc1-c1nc(CC)c(CC)c(=O)[nH]1`, for which the ΔTm in test [1] was 0.61 °C; in test [2] it was -1.93 °C; in test [3], 0.23 °C; in test [4], -0.21 °C; in test [5], -0.28 °C; in test [6], 0.66 °C. In addition, the values for the ΔTm in test [7] and in test [8] were -2.39 °C and -1 °C, respectively.
For the molecule `C=CC(=O)Nc1cccc(-c2c[nH]cc2CN(C)CCN)c1`, the ΔTm in test [1] is 0.53 °C; in test [2], -1.27 °C; in test [3], 0.4 °C; in test [4], -0.04 °C; in test [5], -1.22 °C; in test [6], 0.08 °C. Also, the ΔTm in test [7] was -0.37 °C; in test [8], -1.19 °C.
As to `N#Cc1ccc(Nc2cnccc2SCc2ccccc2C(=O)O)c2ccccc12`, the ΔTm in test [1] was 0.28 °C; in test [2], 1.65 °C; in test [3] it was 0.57 °C; in test [4], -0.12 °C; in test [5] it was 0 °C; in test [6], 0.32 °C. Besides, the ΔTm in test [7] was -0.47 °C; in test [8], 1.31 °C.
For `CC(C)(C)OC(=O)N1CCN(C(=O)n2cc(-c3ccc(OC(F)(F)F)cc3)nn2)C(Cc2ccccc2)C1` (centres undefined), the ΔTm in test [1] is 0.06 °C; in test [2], -0.12 °C; in test [3], 0.53 °C; in test [4] it was -0.73 °C; in test [5], -0.69 °C; in test [6], -0.4 °C. For the same molecule, the ΔTm in test [7] was -1.5 °C; in test [8], -0.53 °C.
Take `C[C@H](NC(=O)CCc1nc2ccccc2c(=O)[nH]1)c1ccccc1`: the ΔTm was 0.18 °C in test [1]; 0.84 °C in test [2]; 0.79 °C in test [3]; 0.42 °C in test [4]; -0.21 °C in test [5]; 0.83 °C in test [6]. Further, the ΔTm in test [7] was -1.25 °C; in test [8] it was 0.31 °C.
Take `COc1cc2c(NC3CCN(C)CC3)cc(-c3ccc(C)o3)nc2cc1OCCCN1CCCC1`: the ΔTm in test [1] turned out to be 0.3 °C; in test [2], 0.18 °C; in test [3], 0.69 °C; in test [4], 0.17 °C; in test [5], 0.49 °C; in test [6], 0.01 °C. The ΔTm in test [7] is 0.09 °C; in test [8], -0.54 °C.
Consider `CNCCCN1c2ccccc2CCc2ccccc21`, for which the ΔTm was 0.08 °C in test [1]; -2.59 °C in test [2]; -0.16 °C in test [3]; -0.01 °C in test [4]; -1.29 °C in test [5]; 0.06 °C in test [6]. Further, the ΔTm is -1.87 °C in test [7] and 0.96 °C in test [8].
Consider `COc1ccc(Cc2nc(O)c3c(C)nc([C@@H](CCCc4ccccc4)[C@@H](C)O)n3n2)cc1OC`, for which the ΔTm in test [1] was -0.12 °C; in test [2], -2.72 °C; in test [3], 0 °C; in test [4], -0.14 °C; in test [5], 1.15 °C; in test [6], 0.16 °C. Besides, the ΔTm in test [7] is -1.36 °C; in test [8] it was -0.56 °C.
Regarding `OC[C@H]1O[C@@H](c2ccc(Cl)c(Cc3ccc(O[C@H]4CCOC4)cc3)c2)[C@H](O)[C@@H](O)[C@@H]1O`, the ΔTm was 0.58 °C in test [1]; -2.67 °C in test [2]; -0.08 °C in test [3]; -0.33 °C in test [4]; -0.36 °C in test [5]; 0.5 °C in test [6]. The ΔTm was -1.72 °C in test [7] and -0.73 °C in test [8].
Take `CCCNC(=O)[C@H]1O[C@@H]1C(=O)N[C@H](C(=O)N1CCC[C@H]1C(=O)O)[C@@H](C)CC`: the ΔTm was 0.43 °C in test [1]; -1.16 °C in test [2]; -0.18 °C in test [3]; -0.02 °C in test [4]; 0.22 °C in test [5]; -0.39 °C in test [6]. For the same molecule, the ΔTm in test [7] is -1.17 °C; in test [8], -0.81 °C.
As to `N#Cc1cc(F)cc(Oc2ccc3c(c2C(F)F)[C@@H](O)C(F)(F)S3(=O)=O)c1`, the ΔTm in test [1] was 0.45 °C; in test [2], -2.84 °C; in test [3], -0.03 °C; in test [4] it was -0.34 °C; in test [5], 0.02 °C; in test [6], 0.16 °C. For the same molecule, the shift in melting temperature (ΔTm) in test [7] was -2.42 °C; in test [8], -0.94 °C.
On to `Cc1ccc(F)c2cc(C(=O)N[C@@H]3CCC[C@H](N4CC[C@H](N(C)S(C)(=O)=O)C4)C3)[nH]c12`, for which the ΔTm in test [1] is 0.55 °C; in test [2] it was -1.2 °C; in test [3], 0.24 °C; in test [4], 0.73 °C; in test [5], -1.31 °C; in test [6] it was -0.53 °C. Also, the ΔTm in test [7] is 0.21 °C; in test [8], -1.39 °C.
For `O=C(NO)c1cccc(C(=O)NCCc2ccccc2)c1`, the ΔTm was 0.54 °C in test [1]; -1.69 °C in test [2]; 1.3 °C in test [3]; 0.19 °C in test [4]; -1.53 °C in test [5]; 0.15 °C in test [6]. In addition, the ΔTm was -0.23 °C in test [7] and -1.33 °C in test [8].
For the molecule `O=C(O)/C(S)=C/c1c[nH]c2ccc(F)cc12`, the ΔTm is -1 °C in test [1]; -4.6 °C in test [2]; -0.97 °C in test [3]; 0.7 °C in test [4]; -0.98 °C in test [5]; 0.11 °C in test [6]. For the same molecule, the ΔTm in test [7] was 0.25 °C; in test [8] it was -2.02 °C.
For `N[C@](CCCCB(O)O)(CCN1CCCCC1)C(=O)O`, the ΔTm in test [1] is 0.12 °C; in test [2], 2.02 °C; in test [3] it was 1.3 °C; in test [4], -0.19 °C; in test [5], -0.19 °C; in test [6], 0.26 °C. Besides, the ΔTm in test [7] is -1.26 °C; in test [8], 0.59 °C.
